# According to PubChem BioAssay (NCATS):
# Results filed as inconclusive are left out. Entries that show only a call come without a potency. The source made the active and inactive calls. Calls follow the shape of the dose curve; as a rule, active = well fitted inhibition curve with a large enough effect; inconclusive = small, poorly fitted or top-dose-only effect; inactive = flat fitted curve, though single readings scatter.
# Legend:
# Experiment in all cases: qHTS profiling for inhibitors of Plasmodium falciparum proliferation (AID 504749); also: nearly all actives have a fitted effect of over 60% in size
# Conditions in all cases: P. falciparum in erythrocytes, SYBR Green DNA, 72 h; series mostly up to 28.7 µM
# [1] = system: 3D7
# How it was run: (§1)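 Infected RBCs, 0.3% parasitemia/2.5% Hct final; cpd 72 h, 37 C, 5% CO2; lysis buffer with saponin/triton/SYBR Green I, o/n RT dark; FI 485/535; norm. to artemisinin (0.29 uM) and DMSO.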
# [2] = system: C2A
# How it was run: as §1
# [3] = system: CP191
# How it was run: as §1
# [4] = system: CP192
# How it was run: as §1
# [5] = system: CP194
# How it was run: as §1
# [6] = system: CP237
# How it was run: as §1
# [7] = system: CP250
# How it was run: as §1
# [8] = system: CP256
# How it was run: as §1
# [9] = system: CP268
# How it was run: as §1
# [10] = system: CP305
# How it was run: as §1
# [11] = system: CP315
# How it was run: as §1
# [12] = system: Dd2
# How it was run: as §1
# [13] = system: HB3
# How it was run: as §1
# [14] = system: JCK
# How it was run: as §1
# [15] = system: P94_40
# How it was run: as §1
# [16] = system: PC15
# How it was run: as §1
# [17] = system: PC49
# How it was run: as §1
# [18] = system: SC27B
# How it was run: as §1
# [19] = system: TAB113
# How it was run: as §1
# [20] = system: TAB165
# How it was run: as §1
# Potency is read from the fitted curve at half-maximal effect.
SMILES,Potency [1],Potency [2],Potency [3],Potency [4],Potency [5],Potency [6],Potency [7],Potency [8],Potency [9],Potency [10],Potency [11],Potency [12],Potency [13],Potency [14],Potency [15],Potency [16],Potency [17],Potency [18],Potency [19],Potency [20]
OCC(O)C(O)C(O)C(O)CO (stereo not drawn),inactive,inactive,inactive,inactive,inactive,inactive,inactive,inactive,inactive,inactive,inactive,inactive,inactive,inactive,inactive,inactive,inactive,inactive,inactive,inactive
COC(=O)C1C2CC3c4[nH]c5cc(OC)ccc5c4CCN3CC2CC(OC)C1OC (stereo not drawn),inactive,inactive,inactive,inactive,inactive,inactive,inactive,inactive,inactive,inactive,inactive,inactive,inactive,inactive,inactive,inactive,inactive,inactive,inactive,inactive
CC1CN(c2c(F)c(N)c3c(=O)c(C(=O)O)cn(C4CC4)c3c2F)CC(C)N1 (stereo not drawn),inactive,inactive,inactive,inactive,inactive,inactive,inactive,inactive,inactive,inactive,inactive,inactive,inactive,inactive,inactive,inactive,inactive,inactive,inactive,inactive
C[C@]12CC[C@@H]3c4ccc(O)cc4CC[C@H]3[C@@H]1CCC2OC(=O)CCC1CCCC1 (stereo partly drawn),,inactive,inactive,inactive,inactive,,inactive,inactive,inactive,inactive,inactive,,inactive,inactive,inactive,,inactive,inactive,inactive,inactive
CC1OC(OC2C(O)CC(OC3C(O)CC(OC4CCC5(C)C(CCC6C5CCC5(C)C(C7=CC(=O)OC7)CCC65O)C4)OC3C)OC2C)CC(O)C1O (stereo not drawn),,inactive,inactive,inactive,,,inactive,inactive,inactive,inactive,inactive,,,inactive,inactive,,inactive,inactive,inactive,inactive
Nc1nc2[nH]cc(CCc3ccc(C(=O)NC(CCC(=O)O)C(=O)O)cc3)c2c(=O)[nH]1 (stereo not drawn),8.91 µM (active),0.316 µM (active),0.158 µM (active),9.53 µM (active),3.79 µM (active),0.0794 µM (active),0.251 µM (active),0.224 µM (active),,,0.953 µM (active),5.01 µM (active),0.0708 µM (active),5.62 µM (active),,,0.562 µM (active),,,7.94 µM (active)
CC(=O)CC(c1ccccc1)C1C(=O)Oc2ccccc2C1=O (stereo not drawn),inactive,inactive,inactive,inactive,inactive,inactive,inactive,inactive,inactive,inactive,inactive,inactive,inactive,inactive,inactive,inactive,inactive,inactive,inactive,inactive
N#C/C(=C1/SCC(c2ccccc2Cl)S1)n1ccnc1 (stereo not drawn),inactive,inactive,inactive,inactive,inactive,inactive,inactive,inactive,inactive,inactive,inactive,inactive,inactive,inactive,inactive,inactive,inactive,,inactive,12.6 µM (active)
C/C(=C(/CCOC(=O)C(C)C)SS/C(CCOC(=O)C(C)C)=C(\C)N(C=O)Cc1cnc(C)nc1N)N(C=O)Cc1cnc(C)nc1N,inactive,inactive,,inactive,inactive,inactive,inactive,inactive,inactive,inactive,inactive,inactive,inactive,inactive,inactive,inactive,inactive,inactive,inactive,inactive
C#C[C@]1(O)CC[C@H]2[C@H]3[C@H](CC[C@@]21C)C1=C(CC(=O)CC1)C[C@@H]3C,inactive,inactive,inactive,inactive,inactive,inactive,inactive,inactive,inactive,inactive,inactive,inactive,inactive,inactive,inactive,inactive,inactive,inactive,inactive,inactive
Cc1cc(O)c2c(c1)OC1(C)CCC3C(C)(C)CCCC34COC2C14 (stereo not drawn),,inactive,,inactive,,,,inactive,,,inactive,,,,,,,,8.91 µM (active),
CC[C@H]1OC(=O)[C@H](C)C(=O)[C@H](C)[C@@H](OC2O[C@H](C)C[C@H](N(C)C)[C@@H]2O)[C@@](C)(OC)C[C@@H](C)C(=O)[C@@H](C)C2N(CCCCn3cnc(-c4cccnc4)c3)C(=O)O[C@@]21C (stereo partly drawn),,inactive,,inactive,inactive,,inactive,inactive,inactive,inactive,inactive,,,,,inactive,inactive,,,
CN(C)CC[C@@](O)(c1ccccc1)c1ccccc1Cl,,,,,7.57 µM (active),1.41 µM (active),,5.62 µM (active),13.5 µM (active),,,2 µM (active),,,6.31 µM (active),7.08 µM (active),,5.62 µM (active),11.2 µM (active),6.31 µM (active)
O=C1Oc2ccccc2C(=O)C1C(CC(O)c1ccc(-c2ccc(Br)cc2)cc1)c1ccccc1 (stereo not drawn),inactive,,inactive,inactive,inactive,inactive,,,inactive,inactive,inactive,inactive,inactive,,inactive,inactive,inactive,inactive,inactive,inactive
CCOc1ccccc1O[C@@H](c1ccccc1)[C@@H]1CNCCO1,,,,inactive,,,inactive,,inactive,inactive,inactive,0.0794 µM (active),inactive,,,,2.24 µM (active),,,10 µM (active)
CC1=C(C/C=C(\C)CCCC(C)CCCC(C)CCCC(C)C)C(=O)c2ccccc2C1=O (stereo not drawn),8.91 µM (active),inactive,,inactive,inactive,,inactive,inactive,inactive,inactive,inactive,8.91 µM (active),11.2 µM (active),inactive,4.47 µM (active),,inactive,,8.91 µM (active),
CCC1OC(=O)C[C@@H](O)[C@H](C)[C@@H](OC2OC(C)CC(N(C)C)C2O)[C@@H](CC=O)C[C@@H](C)C(=O)/C=C/[C@]2(C)OC2C1C (stereo partly drawn),,,,,,5.01 µM (active),,2.24 µM (active),,,,1 µM (active),,inactive,,inactive,,,,
O=C(O)c1ccccc1-c1c2ccc(=O)cc-2oc2cc(O)ccc12,,,,,,,,,,,inactive,,,,,,,,,
NC(C(=O)O)C(O)c1ccc(O)c(O)c1 (stereo not drawn),8.91 µM (active),,,,,,,,,,inactive,,,inactive,,inactive,inactive,,,
